p47phox inh – blocks human p47phox regulatory protein of NADPH oxidases; P14598; inhibition, % at 24.7 µM; p47phox/p22phox peptide binding, fluorescence polarization, 2 h; actives 0.53% (n = 220,000); AID 1274;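 active means inhibition above about 30%, limit read from the data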
Target sequence (P14598 whole entry, looked up): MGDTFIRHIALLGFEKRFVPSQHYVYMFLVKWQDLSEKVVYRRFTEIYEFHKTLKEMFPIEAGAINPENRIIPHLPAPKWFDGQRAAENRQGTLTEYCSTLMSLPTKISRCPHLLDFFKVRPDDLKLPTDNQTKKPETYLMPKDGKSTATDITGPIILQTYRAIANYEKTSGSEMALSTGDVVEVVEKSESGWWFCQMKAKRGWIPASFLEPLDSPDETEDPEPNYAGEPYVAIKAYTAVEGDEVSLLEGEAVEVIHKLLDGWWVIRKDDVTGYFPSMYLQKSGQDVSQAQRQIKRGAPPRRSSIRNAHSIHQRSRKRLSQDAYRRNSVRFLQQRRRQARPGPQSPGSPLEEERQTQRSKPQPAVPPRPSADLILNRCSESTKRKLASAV
NR1D1 modulator – modulates human Rev-erb alpha binding to DNA; activity, % at 10 µM; actives 0.79% (n = 370,000); Rev-erbα–FITC-DNA binding, fluorescence polarization, 90 min; AID 1259318; P20393;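 active means activity above about 14%, limit read from the data; passing the limit was not always enough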
PG9 Ab binder – small molecules binding HIV-1 gp120 antibody PG9; inhibition, % at 6.7 µM; actives 0.43% (n = 360,000); TR-FRET gp120-PG9 antibody binding; in the data active means inhibition above about 8.5%
ZTA DNA inh – ZTA (EBV) inhibition in EBNA-1 counter-screen | P03206 | ZTA-DNA binding, fluorescence polarization | inhibition, % at 11 µM | actives 0.15% (n = 320,000) | AID 2234; in the data active means inhibition above about 33%
Target sequence (P03206 whole entry, looked up): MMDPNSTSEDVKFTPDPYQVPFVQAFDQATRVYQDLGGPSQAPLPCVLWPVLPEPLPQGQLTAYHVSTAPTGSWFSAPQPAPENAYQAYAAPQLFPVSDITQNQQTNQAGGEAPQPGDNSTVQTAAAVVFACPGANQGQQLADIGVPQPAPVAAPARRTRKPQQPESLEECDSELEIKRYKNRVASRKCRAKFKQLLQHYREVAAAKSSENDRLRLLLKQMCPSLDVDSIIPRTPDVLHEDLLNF
EBNA-1 inh – blocks EBNA-1 binding to DNA; EBNA-1 DNA binding, fluorescence polarization; inhibition, % at 14.8 µM; actives 0.34% (n = 300,000); AID 1950; in the data active means inhibition above about 28%
aDG glyco act – increases alpha dystroglycan glycosylation | activation, % at 10 µM | Pro5-aDG cells, alpha-DG glycosylation AlphaScreen (IIH6); 0% Pro5, 100% B10-LARGE cell signal | actives 0.22% (n = 360,000);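 active means activation of at least 8% versus controls, or a plate z-score of at least 8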;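 further: Pro5 are CHO cells carrying HIG-tagged alpha-DG that lacks glycosylation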
Rev-erbA confirm – confirmation of modulators of human Rev-erb alpha DNA binding | AID 1259319 | activation, % at 25 µM | Rev-erb alpha FITC-DNA binding, fluorescence polarization, 90 min | shares compounds with NR1D1 modulator | actives 61% (n = 3,000);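 active means activation at or above a set limit, or at least 3 SD above the negative control mean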
RORg DNA counter – affects RORgamma DNA binding in a Rev-erb alpha counter-screen; shares compounds with NR1D1 modulator; purified RORgamma protein-FITC-DNA binding, fluorescence polarization; IC50, µM; actives 8% (n = 910);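 active means Compounds whose fitted half-maximal concentration for disrupting protein-DNA binding is below 10 micromolar; the record names Rev-erb in its text, so the target is in doubt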
Large screens that a line does not name were inactive (follow-up assays come after a bar, where shown). In the library only some 1.9% were active in any assay of this set; here they are far more common.

Cc1onc(-c2c(F)cccc2Cl)c1C(=O)Nc1sc2c(c1C#N)CCC(C(C)(C)C)C2 (stereo not given)	NR1D1 modulator 27 | Rev-erbA confirm 20
Cc1ccc(-c2nnc(Nc3ccccc3)c3ccccc23)cc1S(=O)(=O)NCC1CCCO1 (stereo not given)	none
CCCCCCN1C=CC(=C/C=C(\C#N)C(=O)OCC)C=C1	p47phox inh 33, NR1D1 modulator 58 | Rev-erbA confirm 30
Cc1c(C(=O)Nc2cccc(S(=O)(=O)N3CCOCC3)c2)oc2ccc(Br)cc12	NR1D1 modulator 16 (no result: p47phox inh, ZTA DNA inh, EBNA-1 inh) | Rev-erbA confirm inactive
COCCCN1C(=O)[C@H](CC(=O)NCc2ccc(OC)c(OC)c2)[C@]2(C(=O)OC)CCCCC=C12	none (no result: p47phox inh, PG9 Ab binder, ZTA DNA inh, EBNA-1 inh, aDG glyco act)
CCOC(=O)c1cnc(SCc2nc(N)nc(Nc3ccc(C)cc3)n2)nc1N	none
O=C(CSc1ncnc2c(-c3ccc(Cl)cc3)nsc12)c1ccccc1	NR1D1 modulator 34 | Rev-erbA confirm 19
CCOC(=O)c1c(NC(=O)Cn2nc(C(=O)O)c3ccccc3c2=O)sc(C)c1C	none
CN(C)S(=O)(=O)c1cccc(C(=O)N/N=C\c2ccccc2)c1	none (no result: p47phox inh, PG9 Ab binder, ZTA DNA inh, EBNA-1 inh, aDG glyco act)
C#CCOCCOCCOCCNc1nc(N2CCN(C(=O)CCCCCCCCCCNC(=O)[C@H](CO)n3cc(CCCSC)nn3)CC2)nc(N2CCN(C(=O)CCCCCCCCCCNC(=O)[C@H](CCCCN)n3cc(CCO)nn3)CC2)n1	none (no result: p47phox inh, ZTA DNA inh, EBNA-1 inh)
O=C(Nc1ccccc1)Nc1ncc([N+](=O)[O-])s1	NR1D1 modulator 23 (no result: ZTA DNA inh, EBNA-1 inh) | Rev-erbA confirm inactive
O=C(CSc1nnc(-c2ccc(Cl)cc2)n1-c1ccccc1)NN=Cc1c[nH]c2ccccc12	none (no result: p47phox inh, PG9 Ab binder, ZTA DNA inh, EBNA-1 inh, aDG glyco act)
Cc1ccccc1N1C(=O)c2cccc3c(N(C)CCO)ccc(c23)C1=O	NR1D1 modulator 40 | Rev-erbA confirm 38
CCCN1C=CC(=CC=C(C#N)C#N)C=C1	NR1D1 modulator 28 | Rev-erbA confirm inactive
COc1ccc(CN(C2CCCCC2C)S(=O)(=O)c2ccc(S(=O)(=O)N(C)C)cc2)cc1OC (stereo not given)	none
COc1ccc(NC(=O)COC(=O)c2ccc(S(=O)(=O)N3CC(C)CC(C)C3)cc2)cc1OC (stereo not given)	none (no result: p47phox inh, ZTA DNA inh, EBNA-1 inh)
O=C(OC12CCCN(C1)/C(=C/c1ccc(Cl)cc1)C2)c1ccccc1 (stereo not given)	none (no result: p47phox inh, PG9 Ab binder, ZTA DNA inh, EBNA-1 inh, aDG glyco act)
Cc1cc(C)c(S(=O)(=O)N(C)CC(=O)N2CCCCC2)c(C)c1	none
CCCCCCn1cc(C(=O)O)c(=O)c2cc(F)c(N3CCN(C(=O)OCC)CC3)cc21	NR1D1 modulator 31 (no result: p47phox inh) | Rev-erbA confirm inactive
CC(COc1ccc(C(F)(F)F)cc1)CN1CCC(C(O)(c2ccccc2)c2ccccc2)CC1 (stereo not given)	none (no result: p47phox inh, PG9 Ab binder, ZTA DNA inh, EBNA-1 inh, aDG glyco act)
COc1ccc(NC(=S)Nc2cc(C)cc(C)n2)cc1OC	NR1D1 modulator 22 | Rev-erbA confirm inactive
O=C(CCCN1C(=O)S/C(=C\c2ccccc2)C1=O)NNC(=O)c1ccccc1O	none
COc1ccc(NC(=O)CCS(=O)(=O)c2cccc3nonc23)cc1	none
CCN1/C(=C/c2ccc3cccc(C)c3[n+]2CC)Sc2ccccc21	NR1D1 modulator 48 | Rev-erbA confirm 71 | RORg DNA counter inactive
COc1ccc(Cl)cc1-c1nc(-c2ccncc2)no1	NR1D1 modulator 30 | Rev-erbA confirm inactive
CCOc1cccc2sc(Nc3nc4ccc(NC(C)=O)cc4s3)nc12	NR1D1 modulator 49 | Rev-erbA confirm inactive
Cc1cc(C)nc(NC(=S)Nc2cccc(Cl)c2Cl)c1	NR1D1 modulator 63 | Rev-erbA confirm inactive
CCC(C)(C)n1nnnc1CN1CCN(c2nc3cc(OC)ccc3cc2C#N)CC1	NR1D1 modulator 56 | Rev-erbA confirm inactive
COc1ccc(CNCC#Cc2ccccc2)c(OC)c1	none (no result: p47phox inh, PG9 Ab binder, ZTA DNA inh, EBNA-1 inh, aDG glyco act)
O=C1CN(c2nc(-c3ccccc3)c3ccccc3n2)c2ccccc2N1	NR1D1 modulator 34 | Rev-erbA confirm inactive
CCN1C(=O)C(=CC=CN(C)c2ccccc2)SC1=S	NR1D1 modulator 42 (no result: p47phox inh, ZTA DNA inh, EBNA-1 inh) | Rev-erbA confirm 46 | RORg DNA counter inactive
CC(=O)c1ccc(N2CCN(c3ccc(C(F)(F)F)cn3)CC2)cc1	NR1D1 modulator 37 | Rev-erbA confirm 29
COc1ccc(/C=C2/CN(Cc3ccc(OC)cc3OC)C3=N[C@H](c4ccccc4)CC(=O)N32)cc1	none (no result: p47phox inh, PG9 Ab binder, ZTA DNA inh, EBNA-1 inh, aDG glyco act)
CCOC(=O)/C(C#N)=C/C=C1\C=Cc2ccccc2N1CC	p47phox inh 124, NR1D1 modulator 74 | Rev-erbA confirm 56 | RORg DNA counter 7.4
O=C(Nc1cc(S(=O)(=O)N2CCOCC2)ccc1N1CCCCC1)c1cc(-c2ccccn2)nc2ccccc12	NR1D1 modulator 25 | Rev-erbA confirm inactive
COc1ccccc1N1C(=O)c2cccc3c(N(C)CCO)ccc(c23)C1=O	NR1D1 modulator 30 (no result: p47phox inh) | Rev-erbA confirm 37 | RORg DNA counter inactive
COc1cccc(NC(=S)Nc2cc(C)cc(C)n2)c1	NR1D1 modulator 31 | Rev-erbA confirm inactive
COc1ccccc1C(=O)NC1CCCCN(Cc2ccc(OC(F)(F)F)cc2)C1=O (stereo not given)	none (no result: p47phox inh, PG9 Ab binder, ZTA DNA inh, EBNA-1 inh, aDG glyco act)
O=C(CSc1nc(-c2ccco2)cc(C(F)(F)F)n1)NC1CCCCCCC1	NR1D1 modulator 25 | Rev-erbA confirm inactive
O=C(Nc1nnc(-c2cccs2)s1)C1CC1	none
Cc1nc(N2CCN(c3ccccn3)CC2)c2c(C)c(C(=O)Nc3c(C)cc(Br)cc3C)sc2n1	NR1D1 modulator 28 (no result: p47phox inh) | Rev-erbA confirm inactive
CN(Cc1ccccc1)S(=O)(=O)c1cccc(C(=O)OCc2cccc([N+](=O)[O-])c2)c1	none (no result: p47phox inh, PG9 Ab binder, ZTA DNA inh, EBNA-1 inh, aDG glyco act)
Nc1c(N2CCCC2)cc(Cl)c2nonc12	none (no result: NR1D1 modulator, PG9 Ab binder)
Cc1c(NC(=O)c2ccc(N3CCCC3)c([N+](=O)[O-])c2)cccc1-c1nc2ccccc2s1	none
COc1cccc(-c2nc(CS(=O)(=O)CC(=O)NCCCc3ccccc3)c(C)o2)c1	NR1D1 modulator 60 (no result: p47phox inh) | Rev-erbA confirm 37 | RORg DNA counter inactive
CN1/C(=C\C=C2/SC(=S)NC2=O)C(C)(C)c2ccccc21	NR1D1 modulator 37 | Rev-erbA confirm 19
CCCN1C(=O)/C(=C\C=C2\N(CC)c3ccccc3C2(C)C)SC1=S	NR1D1 modulator 62 (no result: ZTA DNA inh, EBNA-1 inh) | Rev-erbA confirm inactive
Cc1oc2c(cc(NS(=O)(=O)c3cccs3)c3ccccc32)c1C(=O)OC(C)C	NR1D1 modulator 50 | Rev-erbA confirm 72
O=C(N/N=C/c1ccco1)c1ccc(OCc2ccccc2)cc1	none
COc1ccccc1NC(=O)c1cnc(SCC(=O)NCCc2ccccc2)n(C)c1=O	NR1D1 modulator 14 (no result: p47phox inh) | Rev-erbA confirm 32 | RORg DNA counter inactive
COC(=O)[C@]12C[C@H](CC(=O)N3CCOCC3)C(=O)N(Cc3ccco3)C1=C[C@H](C(C)C)O[C@@H]2C1CC1	none (no result: p47phox inh, PG9 Ab binder, ZTA DNA inh, EBNA-1 inh, aDG glyco act)
CCc1nnc(NC(=O)CSc2nc3c(cc2C#N)CCC3)s1	NR1D1 modulator 29 | Rev-erbA confirm 31
O=C(CSc1nnc(-c2cnccn2)n1-c1ccccc1)c1ccccc1Br	none (no result: p47phox inh, PG9 Ab binder, ZTA DNA inh, EBNA-1 inh, aDG glyco act)
COC(=O)[C@]1(Cc2ccccc2)N[C@H](c2ccc(-c3cccc(Cl)c3)c(OC)c2)[C@@H]2C(=O)N(C)C(=O)[C@@H]21	NR1D1 modulator 25 (no result: p47phox inh, ZTA DNA inh, EBNA-1 inh) | Rev-erbA confirm 17
